Results filed as inconclusive are left out. The source made the active and inactive calls. The call rests on the fitted dose curve; in most records, active means well fitted curve in the direction sought with a large enough effect; inconclusive means small, poorly fitted or top-dose-only effect, or another doubt; inactive means no such curve, though single readings can be large; an effect the other way counts as inactive or inconclusive.
How the values were obtained:
[1] = target: Pyruvate kinase PKM (Homo sapiens) (UniProt P14618); experiment: qHTS Assay for Inhibitors of Human Muscle Pyruvate Kinase (AID 958)
Chain of Pyruvate kinase PKM (Homo sapiens) (P14618 whole entry, looked up): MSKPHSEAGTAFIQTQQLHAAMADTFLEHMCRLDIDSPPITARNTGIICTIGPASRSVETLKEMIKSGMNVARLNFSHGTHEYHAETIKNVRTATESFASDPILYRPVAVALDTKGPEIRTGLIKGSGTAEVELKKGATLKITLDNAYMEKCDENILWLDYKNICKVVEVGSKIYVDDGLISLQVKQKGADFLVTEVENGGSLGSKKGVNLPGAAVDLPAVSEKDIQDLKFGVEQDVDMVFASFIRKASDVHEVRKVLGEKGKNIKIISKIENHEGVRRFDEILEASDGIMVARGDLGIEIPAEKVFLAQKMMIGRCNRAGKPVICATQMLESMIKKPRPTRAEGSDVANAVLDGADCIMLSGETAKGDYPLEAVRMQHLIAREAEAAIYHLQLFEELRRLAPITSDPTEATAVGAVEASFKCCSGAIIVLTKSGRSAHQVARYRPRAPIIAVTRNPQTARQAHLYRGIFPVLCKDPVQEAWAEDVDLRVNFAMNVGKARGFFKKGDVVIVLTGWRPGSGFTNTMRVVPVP
In short: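 Human PKM2 activity is measured as ATP generation, detected by luciferase-coupled luminescence. The enzyme (0.1 nM) acts on 0.5 mM PEP and 0.1 mM ADP for 1 h at ambient temperature; data are normalized to uninhibited and full-inhibition wells.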

TAB109 = experiment: qHTS profiling for inhibitors of Plasmodium falciparum proliferation (AID 504749); further: nearly all actives have a fitted effect of over 60% in size; further: potency means the concentration at half of the fitted maximal effect; conditions: P. falciparum in erythrocytes, SYBR Green DNA, 72 h; series mostly up to 28.7 µM
In short: (§1)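 P. falciparum-infected erythrocytes (0.3% parasitemia, 2.5% hematocrit) incubated with compound 72 h at 37 C, 5% CO2. Parasite DNA detected by SYBR Green after lysis, overnight at room temperature; normalised to 0.29 uM artemisinin and DMSO.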

CP211 = experiment: as above; conditions: P. falciparum in erythrocytes, SYBR Green DNA, 72 h; series mostly up to 28.7 µM
In short: as §1

CP237 = experiment: as above; conditions: P. falciparum in erythrocytes, SYBR Green DNA, 72 h; series mostly up to 28.7 µM
In short: as §1

CP268 = experiment: as above; conditions: P. falciparum in erythrocytes, SYBR Green DNA, 72 h; series mostly up to 28.7 µM
In short: as §1

CP286 = experiment: as above; conditions: P. falciparum in erythrocytes, SYBR Green DNA, 72 h; series mostly up to 28.7 µM
In short: as §1

CP291 = experiment: as above; conditions: P. falciparum in erythrocytes, SYBR Green DNA, 72 h; series mostly up to 28.7 µM
In short: as §1

CP297 = experiment: as above; conditions: P. falciparum in erythrocytes, SYBR Green DNA, 72 h; series mostly up to 28.7 µM
In short: as §1

CP315 = experiment: as above; conditions: P. falciparum in erythrocytes, SYBR Green DNA, 72 h; series mostly up to 28.7 µM
In short: as §1

HB3 = experiment: as above; conditions: P. falciparum in erythrocytes, SYBR Green DNA, 72 h; series mostly up to 28.7 µM
In short: as §1

JCK = experiment: as above; conditions: P. falciparum in erythrocytes, SYBR Green DNA, 72 h; series mostly up to 28.7 µM
In short: as §1

PC15 = experiment: as above; conditions: P. falciparum in erythrocytes, SYBR Green DNA, 72 h; series mostly up to 28.7 µM
In short: as §1

TAB113 = experiment: as above; conditions: P. falciparum in erythrocytes, SYBR Green DNA, 72 h; series mostly up to 28.7 µM
In short: as §1

Measured: Potency

O=C1O/C(=C\Br)CC[C@@H]1c1cccc2ccccc12
inactive: [1]

C[C@H]1C[C@@H]2[C@H]3CCC4=CC(=O)C=C[C@@]4(C)[C@@]3(Cl)[C@@H](O)C[C@]2(C)[C@]1(OC(=O)c1ccco1)C(=O)CCl
active: TAB109 3.55 µM

CO/N=C(\C(=O)N[C@@H]1C(=O)N2C(C(=O)[O-])=C(C[N+]3(C)CCCC3)CS[C@@H]12)c1csc(N)n1
not listed: [1] | TAB109
inactive: all other assays above

C[C@@H]1C[C@H]2[C@H]3C[C@@H](F)C4=CC(=O)C=C[C@]4(C)[C@@]3(Cl)[C@@H](O)C[C@@]2(C)[C@@H]1C(=O)COC(=O)C(C)(C)C
inactive: CP211 | CP291 | CP297 | CP315 | JCK

From PubChem BioAssay (NCATS)
